In PubChem BioAssay AID463173 (ICCB-Longwood Screening Facility, Harvard Medical School, 2010):
About 4,300 (8.3%) of roughly 52,000 compounds were called active. This excerpt belongs to a sample that is enriched for actives. Values without a mark were called inactive. Cut-off read from the data, not from the text of the source: active = survival mostly below about 52% (no sharp cut-off); inactive = mostly above about 56%.

These compounds were tested on DeltatarO mutant (assay: growth inhibition of S. aureus wild type versus tarO mutant, primary screen, teichoic acid synthesis inhibitors, RN4220, OD600 (AID 463173)). Settings: OD600, 18 h, hits give low values, screened at 18.75 µg/mL (by protocol).

| SMILES | survival |
| --- | --- |
| Cc1ccc(C(=O)Nc2nnc(S(=O)(=O)N(C)Cc3ccco3)s2)cc1 | 39% (active) |
| O=c1c(NCc2cccs2)nccn1-c1ccccc1 | 68% |
| COc1cccc2cc(-c3nc(-c4ccc(C)cc4)c(C)s3)c(=O)oc12 | 46% (active) |
| CCc1nc2ccc(C(=O)NCCc3ccc(SC)cc3)cc2nc1CC | 76% |
| Cc1cc(=O)n(Cc2ccc(Cl)cc2)c2c1c(C)nn2-c1ccccc1 | 126% |
| N#Cc1nc(-c2ccc(COc3ccccc3)o2)oc1NCc1cccnc1 | 44% (active) |
| COc1ccc(-c2nc(-c3ccccc3)c(-c3ccccc3)[nH]2)cc1Br | 59% |
| Cc1ccc(C(C)C)c(OCC(=O)Nc2ccc(O)c(-c3nc4cc(Cl)ccc4o3)c2)c1 | 73% |
| COc1ccccc1N1CCN(C(=O)Cn2ncc3ccsc3c2=O)CC1 | 114% |
| CC1=C(c2ccc(C(C)C)cc2)S(=O)(=O)N=C1N1CCC(C(=O)NCc2ccco2)CC1 | 79% |
| CCOC(=O)c1c(C)oc2nc(C)nc(NCC3CCN(Cc4ccc(C)cc4)CC3)c12 | 91% |
| Cc1oc2ncn(CC(C)C)c(=O)c2c1C(=O)Nc1cc(F)ccc1F | 65% |
| Cc1nn(Cc2ccc(F)cc2)c(C)c1NC(=O)c1noc2c1CCc1ccccc1-2 | 63% |
| CCOc1ccc(CCNC(=O)Cn2nc(C)c3c(C)n(-c4ccccc4)nc3c2=O)cc1OCC | 25% (active) |
| COC(=O)CSc1nc2cc3c(cc2cc1C#N)OCO3 | 97% |
| CCCCSc1nc2sc3c(c2c(=O)n1-c1ccccc1C)CC(C)(C)OC3 | 48% |
| COc1ccc(NC(=O)c2ccco2)cc1NC(=O)c1ccccc1[N+](=O)[O-] | 49% |
| CCOc1cc(C2C(C(=O)OC)=C(C)NC3=C2C(=O)c2ccccc23)c(Br)cc1OC (stereo unspecified) | 52% |
| CSc1ncc(C(=O)NCc2cccc(F)c2)c(-c2ccccc2)n1 | 70% |
| Cc1nn(Cc2noc(C(=O)NCc3cccc(F)c3)n2)c(C)c1Br | 71% |
| COc1cccc(-c2cc(C(F)(F)F)n3nc(-c4ccc(C)cc4)cc3n2)c1 | 142% |
| Cc1ccccc1NC(=O)NCCc1c[nH]c2ccccc12 | 47% |
| CCc1ccc(CNC(=O)CCSCc2ccccc2F)cc1 | 96% |

| SMILES | survival |
| --- | --- |
| COCCCNC(=O)CSc1nc2c(sc3ccccc32)c(=O)n1CCc1ccccc1 | 72% |
| CC(=O)Nc1ccc(OCc2cc(=O)n3ccccc3n2)cc1 | 76% |
| CCOc1cc(CNCCSc2nnnn2-c2ccccc2)ccc1OC | 60% |
| COc1ccc(NC(=O)Cn2c(=O)oc3cc(S(=O)(=O)NC4CCCC4)ccc32)cc1OC | 93% |
| Cc1nn(C)c2c1c(C(F)(F)F)cc(=O)n2CC(=O)NCc1ccccc1Cl | 80% |
| CC(=O)c1nnn(-c2ccc(C)cc2Cl)c1C | 65% |
| CC1Cc2cc(S(=O)(=O)CCC(=O)Nc3ccc(OC(F)(F)F)cc3)ccc2N1C(=O)C1CC1 (stereo unspecified) | 85% |
| COc1ccc(NC(=O)CSc2nnc(-c3nonc3NC(C)=O)n2C)cc1Cl | 55% |
| CCCOc1ccc(NC(=O)CC2C(=O)N(c3ccc(F)cc3)C(=O)N2CC(C)C)cc1 (stereo unspecified) | 64% |
| Cc1cccc(N2CCN(C(=O)Cn3ncc4c5ccccc5n(C)c4c3=O)CC2)c1C | 73% |
| Cc1cccc(OCC(=O)Nc2cccc(OCc3cc(=O)n4cccc(C)c4n3)c2)c1 | 109% |
| CC(=O)c1ccc(N2CCN(C(=O)C3CCN(S(=O)(=O)c4cccc5nonc45)CC3)CC2)cc1 | 79% |
| CCC(=O)N1CCc2cc(CNC(=O)c3ccc(F)cc3)ccc21 | 73% |
| Cc1cc(N2CCCCC2)nc2ccc(NC(=O)c3cccc(F)c3)cc12 | 83% |
| CCOC(=O)c1cnc2ccc(OCC)cc2c1NCCc1ccc(OC)c(OC)c1 | 116% |
| O=C(CSc1nc(-c2cccs2)nc2cc(=O)[nH]n12)Nc1ccccc1F | 47% (active) |
| CCOc1ccc(CCNC(=O)C2CC(=O)N(CCc3ccc(OC)c(OC)c3)C2)cc1OCC (stereo unspecified) | 91% |
| COc1ccccc1NC(=O)c1cn(-c2ccccc2)nc1-c1ccccc1 | 95% |
| O=C(Cc1cccs1)NC1CC(=O)N(c2ccccc2)C1 (stereo unspecified) | 88% |
| Cc1ccc(NC(=O)C(C)n2nnc3sc4c(c3c2=O)CCCC4)cc1Cl (stereo unspecified) | 82% |
| CC1=C(C(=O)Nc2ccc(C)cc2C)C(c2ccc(Br)cc2)n2ncc(C(=O)Nc3cccc(C)c3)c2N1 (stereo unspecified) | 128% |
| Cc1ccc(-c2nc3ccccc3[nH]2)cc1NC(=O)COc1ccccc1[N+](=O)[O-] | 60% |
| CCC(=O)N1CCc2cc(S(=O)(=O)NC(Cc3ccccc3)C(=O)NCc3ccccc3)ccc21 (stereo unspecified) | 65% |

| SMILES | survival |
| --- | --- |
| Cc1nn(-c2ccc(N3CCOCC3)nn2)c(C)c1CCC(=O)NCc1ccc(Cl)cc1 | 107% |
| CCC(=O)Nc1ccc(-c2nc3ncccc3o2)cc1C | 73% |
| COc1ccccc1OCCCn1c(-c2ccc(Cl)cc2)nc2ccccc2c1=O | 29% (active) |
| CS(=O)(=O)N1CCc2cc(C(=O)Nc3ccc(C(F)(F)F)cc3)ccc21 | 76% |
| COC(=O)c1ccc(OC)c(CN2CCCN(Cc3ccc(C)cc3)S2(=O)=O)c1 | 20% (active) |
| Cc1ccc2cccc(NC(=O)c3ccc(-c4ccc(Br)cc4)o3)c2n1 | 59% (active) |
| O=C(CSc1nc2c([nH]c3ccccc32)c(=O)n1-c1ccccc1)Nc1cccc(C(F)(F)F)c1 | -4% (active) |
| Cc1ccc2oc(-c3ccc(Cl)c(NC(=O)c4ccc(-c5ccccc5[N+](=O)[O-])o4)c3)nc2c1 | 74% |
| CC(C)NC(=O)CCSc1ccc(Cl)cc1 | 93% |
| Cc1cccc(C)c1NC(=O)Nc1csc2c1CCCC2 | 78% |
| Cc1cc(C)cc(NC(=O)c2ccc3c(c2)nnn3C2CCCC2)c1 | 128% |
| CCOC(=O)c1c(C)n(C(=O)c2ccco2)c(=O)n1C(=O)c1ccco1 | 73% |
| O=c1c2sc3ccccc3c2n(Cc2ccccc2)c(=O)n1CCc1ccccc1 | 71% |
| CCN(c1ccccc1)S(=O)(=O)c1nnc(NC(=O)C(C)Oc2ccccc2)s1 (stereo unspecified) | 43% |
| CCOC(=O)N1CCN(C(=O)c2cnn3c(C(F)(F)F)cc(-c4cccc(OC)c4)nc23)CC1 | 68% |
| COc1ccc(C2c3c(-c4c(C)cc(C)cc4O)n[nH]c3C(=O)N2Cc2ccco2)cc1 (stereo unspecified) | 0% (active) |
| O=C(CSc1nc(-c2ccc(F)cc2)[nH]c1-c1ccc(F)cc1)Nc1ccc2c(c1)OCCO2 | 76% |
| Cc1ccc(C)c(NC(=O)C2CCCN2S(=O)(=O)c2ccc3c(c2)n(C)c(=O)c(=O)n3C)c1 (stereo unspecified) | 38% (active) |
| Cc1cccc(-c2noc(-c3cc(C(C)C)[nH]n3)n2)c1 | 97% |
| Cc1ccc(NC(=O)CSc2nc3c(oc4ccccc43)c(=O)n2-c2ccc(F)cc2)c(C)c1 | 67% |
| Cc1cc2oc(C(=O)Nc3sc4c(c3C(=O)NCC3CCCO3)CCC4)cc(=O)c2cc1C (stereo unspecified) | 36% (active) |
| CSc1cccc(NC(=O)Cn2c(=O)n(Cc3ccccc3)c(=O)c3sc4ccccc4c32)c1 | 91% |
| CCNC(=O)c1cnc2sc(N3CCCCCC3)nn2c1=O | 81% |

| SMILES | survival |
| --- | --- |
| O=C(O)CCn1cnc2sc3c(c2c1=O)CCCC3 | 105% |
| CCCNC(=O)c1ccc2c(c1)sc1nc(-c3ccc(C)cc3)cn12 | 89% |
| CCn1c2ccccc2c2cc(CN3CCN(Cc4ccco4)CC3)ccc21 | 81% |
| CCOc1ccccc1NC(=O)c1c(C)cc(C)nc1SCC(=O)c1cccc(OC)c1 | 40% (active) |
| COc1cccc(NC(=O)Cc2csc(COc3cccc(C)c3)n2)c1 | 72% |
| COc1ccc(NC(=O)CCn2c(=O)c3cccn3c3cccnc32)c(OC)c1 | 103% |
| COc1ccc(-c2cc(C(F)(F)F)nc(SCCC(=O)Nc3ccc(OC)c(OC)c3)n2)cc1 | 40% (active) |
| O=C(/C=C/c1ccccc1)Nc1nc2n(n1)C(c1ccc(Cl)cc1)C=C(c1ccccc1)N2 (stereo unspecified) | 38% (active) |
| Brc1ccc(NCc2ccco2)cc1 | 96% |
| CCCNS(=O)(=O)c1ccc(CCC(=O)NCC2CCCO2)cc1 (stereo unspecified) | 89% |
| COc1ccc(CNc2nc(-c3ccc(OC)cc3)cc(C(F)(F)F)n2)cc1 | -2% (active) |
| Cc1ccc2nc(-c3ccc(NC(=O)COc4ccc(Cl)c(C)c4)cc3)sc2c1 | 74% |
| Cc1ccc(S(=O)(=O)N(C#N)c2nc(C)cc(C)n2)cc1 | 71% |
| CCn1c2ccccc2c2cc(CN3CCN(Cc4ccccc4Cl)CC3)ccc21 | -1% (active) |
| Cc1ccn2c(Nc3ccc4c(c3)OCO4)c(-c3ccc(N(C)C)cc3)nc2c1 | 101% |
| Cc1cccc(N2CCN(C(=O)Cn3ncc4c3-c3ccccc3OC4)CC2)c1C | 77% |
| Cc1cccc(N2C(=O)C(CC(=O)Nc3cccc(F)c3)N(Cc3cccs3)C2=O)c1 (stereo unspecified) | 8% (active) |
| Cc1ccc(N2CCN(C(=O)c3cnn(-c4ccc(C)c(C)c4)c3C3CCNCC3)CC2)c(C)c1 | 55% |
| COc1cccc(NC(=O)C(=O)NCC(c2ccc3c(c2)OCO3)N2CCOCC2)c1 (stereo unspecified) | 49% |
| CCCOC(=O)c1ccc(NC(=O)Cc2csc(C)n2)cc1 | 105% |
| COc1ccc(-n2ccnc(NCc3ccccc3OC)c2=O)cc1 | 89% |
| CCN(CC)c1ccc(C=C2C(=O)OC3(CCCC3)OC2=O)cc1 | 83% |
